In PubChem BioAssay (NCI):
Compounds without any hit were thinned out: in the full panel of roughly 83,000, 20% have a hit.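 Each cell line was grown in a 96-well plate and treated with one concentration of compound for 48 hours. Values below 10 were considered active.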 Active and inactive are the calls of the source.

How the values were obtained:
Assay in all cases: NCI-60 one-dose screen, 48 h (100 = growth as untreated, 0 = no growth, -100 = all killed)
[1] = tested on: NCI-H23 lung; details: 10 µM unless noted
[2] = tested on: NCI-H226 lung; details: 10 µM unless noted
[3] = tested on: NCI-H322M lung; details: 10 µM unless noted
[4] = tested on: HOP-62 NSCLC; details: 10 µM unless noted
[5] = tested on: NCI-H460 lung; details: 10 µM unless noted
[6] = tested on: HOP-92 NSCLC; details: 10 µM unless noted
[7] = tested on: NCI-H522 lung; details: 10 µM unless noted
[8] = tested on: A549/ATCC NSCLC; details: 10 µM unless noted
[9] = tested on: 786-0 renal; details: 10 µM unless noted
[10] = tested on: DU-145 prostate; details: 10 µM unless noted
[11] = tested on: K-562 leukemia; details: 10 µM unless noted
[12] = tested on: MALME-3M melanoma; details: 10 µM unless noted
[13] = tested on: MDA-MB-231 breast; details: 10 µM unless noted
[14] = tested on: SF-268 CNS; details: 10 µM unless noted
[15] = tested on: SF-295 CNS; details: 10 µM unless noted
[16] = tested on: SF-539 CNS; details: 10 µM unless noted
[17] = tested on: UACC-257 melanoma; details: 10 µM
[18] = tested on: M14 melanoma; details: 10 µM unless noted
[19] = tested on: RXF 393 renal; details: 10 µM unless noted
[20] = tested on: COLO 205 colon; details: 10 µM unless noted

Measured: growth

CCc1cccc(C)c1NC(=O)c1sc2nc3c(cc2c1N)C(=O)CCC3
inactive: [1] 39.1% | [2] 62.1% | [3] 51.3% | [4] 23.3% | [6] 79.2% | [8] 22.9% | [9] 38.7% | [10] 14.2% | [12] 45.1% | [13] 31% | [14] 42.7% | [15] 10.8% | [17] 66.6% | [18] 12.5%
active: [5] 8.12% | [7] -0.871% | [11] 8.64% | [16] -14.4%

Cc1oc2nc[nH]c(=O)c2c1C(=O)/C=C/c1ccc(Cl)cc1
inactive: [1] 39.7% | [2] 94% | [3] 45.2% | [5] 21% | [7] 17.5% | [8] 31.7% | [9] 29.7% | [12] 71% | [13] 22.3% | [14] 50.1% | [15] 77% | [16] 14.5% | [18] 82.3%
active: [4] 6.15% | [6] -4.23% | [10] 6.76% | [11] -63.2%

NC(=O)NC(=O)/C=C/C(=O)OCCCl
active: [7] -42.5%
inactive: [1] 111% | [2] 98.2% | [3] 105% | [4] 114% | [5] 104% | [6] 71.6% | [8] 105% | [9] 125% | [10] 112% | [11] 94.4% | [12] 95.9% | [13] 115% | [19] 105% | [14] 110% | [15] 89.1% | [16] 105% | [17] 77.4% | [18] 113%

C=C1C(=O)O[C@H]2[C@H]1CC/C(Cn1cc(-c3ccsc3)nn1)=C\CC[C@@]1(C)O[C@@H]21
inactive: [3] 72.7% | [4] 28.4% | [5] 41% | [8] 13.8% | [15] 53.9%
active: [1] -14.9% | [2] 7.54% | [6] -72.9% | [7] -67.8% | [9] -86.7% | [10] -83.5% | [11] -16.2% | [12] -66.4% | [13] -58% | [19] -56.7% | [14] -25.8% | [16] -72.1% | [18] -56.7%

COc1ccc(NC(=O)c2cc3ccccc3nc2Nc2cc(OC)c(OC)c(OC)c2)cc1
inactive: [1] 59.6% | [2] 54.5% | [3] 90.2% | [4] 84.1% | [5] 50.3% | [6] 54.7% | [7] 57.2% | [8] 50.4% | [9] 58% | [10] 66.3% | [11] 50.6% | [12] 132% | [13] 54.1% | [19] 60.5% | [14] 66.6% | [15] 65.5% | [16] 68.3% | [17] 83.6% | [18] 55.1%

COc1ccc(C2NC3=C(CCCC3)C(C#N)(C#N)C2(C#N)C#N)cc1 (stereo not drawn)
inactive: [1] 91.4% | [2] 97% | [3] 109% | [4] 94.6% | [5] 97.6% | [6] 103% | [7] 23.8% | [8] 106% | [9] 88.1% | [10] 94.2% | [11] 12.5% | [12] 71.6% | [13] 70.1% | [19] 93.8% | [14] 97.8% | [15] 99.7% | [16] 101% | [18] 90.7%

Oc1ccc(N=Cc2ccccc2)cc1
inactive: [1] 88.5% | [2] 111% | [3] 103% | [4] 115% | [5] 102% | [6] 51.9% | [7] 67.7% | [8] 103% | [20] 113% | [10] 89.5% | [11] 32.6% | [12] 83.5% | [19] 114% | [14] 95.9% | [15] 112% | [16] 94.9% | [17] 106% | [18] 91.5%

CSc1nc(-c2cc3ccccc3o2)cc(-c2ccc(Cl)cc2)c1C#N
inactive: [1] 44.8% | [2] 39.1% | [3] 82.2% | [4] 69.8% | [5] 24% | [6] 10.3% | [7] 25.6% | [8] 32% | [9] 90.3% | [10] 68.5% | [11] 63.4% | [12] 89.3% | [13] 27.8% | [14] 51.7% | [18] 67.6%
active: [15] 9.92% | [16] -7.47%

COc1cccc(-c2nc3sccn3c2-c2ccnc(NCCCNS(=O)(=O)c3ccc(F)cc3)n2)c1
inactive: [1] 16.2% | [2] 13.7% | [3] 64.7% | [4] 82.4% | [5] 40.3% | [6] 61.5% | [7] 14% | [8] 41.6% | [9] 44.1% | [10] 27.7% | [11] 16.6% | [12] 32.4% | [13] 53.2% | [19] 55% | [14] 37% | [15] 24.7% | [16] 66.7% | [17] 55.2% | [18] 18.1%

COC1=CC(c2ccc[nH]2)=N/C1=C\c1[nH]c(C)c(C(=O)CCCCC(=O)NCc2ccccc2)c1C
active: [5] 1.07% | [6] -55.5% | [7] -33.5% | [8] 1.81% | [13] -30.5% | [19] -72.3%
inactive: [1] 31.6% | [2] 28.6% | [3] 77% | [4] 57.1% | [9] 18.9% | [10] 17% | [11] 74.5% | [12] 76.7% | [14] 54.9% | [15] 51.2% | [16] 56.6% | [17] 86.9% | [18] 36.2%

CCN(C(=O)c1cc2ccccc2[nH]1)[C@H]1CCC[C@@H](NCc2ccc(OC)cc2)C1
inactive: [1] 89.8% | [2] 107% | [3] 76.1% | [4] 86.2% | [5] 103% | [6] 81% | [7] 95.6% | [8] 98.7% | [9] 97% | [10] 95.6% | [11] 76.6% | [12] 92.3% | [13] 90.4% | [19] 86% | [14] 89.8% | [15] 99.2% | [16] 104% | [17] 112% | [18] 98.2%

CC(=O)OCC1OC(OCC2OC(OC(C)=O)C(OC(C)=O)C(OC(C)=O)C2OC(C)=O)C(OC(C)=O)C(OC(C)=O)C1OC(C)=O (stereo not drawn)
inactive: [1] 103% | [2] 83.1% | [3] 101% | [4] 97.5% | [5] 104% | [6] 91.7% | [7] 104% | [8] 94.4% | [9] 103% | [10] 110% | [11] 106% | [12] 108% | [19] 71% | [14] 105% | [15] 99.3% | [16] 108% | [17] 95.8% | [18] 107%

CN(C)C/C=C/C(=O)Nc1cc2c(Nc3ccc(F)c(Cl)c3F)ncnc2cc1OCCOC(F)F
active: [3] 1.96% | [6] -53.7% | [7] -25.7% | [9] 0.67% | [11] 5.47% | [13] -1.17% | [19] -29.4% | [16] 9.19%
inactive: [1] 26.6% | [2] 25.1% | [4] 20.6% | [5] 36.6% | [8] 21.8% | [10] 10.4% | [12] 35.3% | [14] 14.4% | [15] 33.7% | [18] 41.5%

CCCCCCCCCCC/C=C\C[C@H](O)C/C=C1/C(=O)C=C[C@@H]1C/C=C\CCCC(=O)OC
active: [1] -25.2% | [2] -45.9% | [4] -16.1% | [5] -31.4% | [6] -13.6% | [7] -41.9% | [9] -3.32% | [11] 2.5% | [12] -2.61% | [13] -18.2% | [19] -72.8% | [14] 7.18% | [15] -16% | [16] -46.2% | [18] -31.9%
inactive: [3] 69.8% | [8] 15.6% | [10] 13.3%

O=C(C[N+](=O)[O-])c1ccc(Cl)cc1
inactive: [1] 104% | [2] 110% | [3] 112% | [4] 104% | [5] 111% | [6] 101% | [7] 109% | [8] 106% | [9] 98.5% | [10] 111% | [11] 103% | [12] 114% | [13] 110% | [19] 115% | [14] 108% | [15] 111% | [16] 104% | [18] 101%

Cc1ccc(S(=O)(=O)OC2COCOC2C(OS(=O)(=O)c2ccc(C)cc2)C2OCOCC2OS(=O)(=O)c2ccc(C)cc2)cc1 (stereo not drawn)
inactive: [1] 109% | [2] 95.2% | [3] 96.3% | [4] 99.4% | [5] 110% | [6] 104% | [7] 98.3% | [8] 93.6% | [20] 108% | [10] 111% | [11] 100% | [12] 98.1% | [19] 114% | [14] 106% | [15] 104% | [16] 98.9% | [17] 97.2% | [18] 112%

CCN1C(=O)N(CC)C2Nn3c(s/c(=C4\C(=O)N(C5CCCC5)c5ccccc54)c3=O)=NC21 (stereo not drawn)
inactive: [1] 53.9% | [2] 91.8% | [3] 94.8% | [4] 50% | [5] 43.9% | [6] 67.4% | [7] 28% | [8] 54.4% | [9] 63.6% | [10] 43.6% | [11] 22% | [12] 70.9% | [13] 58.1% | [14] 59.5% | [15] 60.6% | [16] 37% | [18] 91.9%
